Our source for the growth values is PubChem BioAssay (NCI).

The structures appear in SMILES notation. About 83,000 compounds went through this panel and 20% of them were active in at least one assay; those are over-represented in the sample as a whole.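 For each line, cells grew in 96-well plates with the test compound present at a single concentration for 48 hours.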 Values without a mark were called inactive. Activity calls are given as the source filed them. Rule for the calls: active = growth percent below 10; inactive = the rest.

Test systems include HCT-15 colon; SNB-75 CNS; SNB-19 CNS; U251 CNS; PC-3 prostate; SK-MEL-5 melanoma; UACC-62 melanoma; LOX IMVI melanoma; SK-MEL-28 melanoma; SK-MEL-2 melanoma; EKVX NSCLC; SN12C renal; UO-31 renal; TK-10 renal; ACHN renal; CAKI-1 renal; A498 renal; CCRF-CEM leukemia; MOLT-4 leukemia; HT29 colon.
Holding throughout (assay): NCI-60 one-dose screen, 48 h (100 = growth as untreated, 0 = no growth, -100 = all killed)
What all share (details): 10 µM unless noted

For the compound `O=S(=O)(NCCCNc1nccc(-c2c(-c3ccc(F)c(O)c3)nc3sccn23)n1)c1ccc(F)cc1`, the growth in the assay on HCT-15 colon was 6.51% (active); with SNB-75 CNS, 51.3%; in the assay on SNB-19 CNS, 19.7%; in the assay on U251 CNS, 2.83% (active); in the assay with PC-3 prostate, 8.22% (active); in the assay on SK-MEL-5 melanoma it was -45.1% (active). Also, the growth in the assay on UACC-62 melanoma was -42.2% (active); in the assay on LOX IMVI melanoma, 2.15% (active); in the assay with SK-MEL-28 melanoma, 9.19% (active); in the assay with SK-MEL-2 melanoma, -29.9% (active); with EKVX NSCLC, 30.6%; in the assay with SN12C renal, 4.8% (active). The growth in the assay with UO-31 renal was -1.81% (active); in the assay with TK-10 renal, 27.6%; in the assay with ACHN renal, 6.06% (active); in the assay on CAKI-1 renal, 8.16% (active); in the assay with A498 renal it was -10.9% (active); with CCRF-CEM leukemia, -13.2% (active). Further, in the assay with MOLT-4 leukemia, the growth was -3.88% (active).

Consider `O=C(Nc1ccc2ncnc(Nc3ccc(Oc4cccc(F)c4)c(Cl)c3)c2c1)c1ccc(CN2CCOCC2)cc1`, for which the growth in the assay with HCT-15 colon was 11.2%; in the assay with SNB-75 CNS it was 55.8%; in the assay on SNB-19 CNS it was 50.8%; in the assay on U251 CNS, 36.5%; in the assay with PC-3 prostate, 14.6%; in the assay on SK-MEL-5 melanoma it was 4.82% (active). The growth with UACC-62 melanoma is 53.5%; in the assay with LOX IMVI melanoma, 8.89% (active); with SK-MEL-28 melanoma it was 52.2%; in the assay on SK-MEL-2 melanoma it was 59.1%; in the assay with EKVX NSCLC it was 30.4%; in the assay with SN12C renal it was 39%. The growth was 20.3% in the assay on UO-31 renal; 53.6% with TK-10 renal; 17.5% in the assay with ACHN renal; 24.4% with CAKI-1 renal; 53.9% in the assay on A498 renal; 2.89% (active) in the assay with CCRF-CEM leukemia. Moreover, the growth in the assay on MOLT-4 leukemia is -3.45% (active).

In the case of `NC(=O)C1(N2CCCCC2)CCN(CCCC(=O)c2ccc(F)cc2)CC1`, the growth in the assay with HCT-15 colon was 93.6%; in the assay on SNB-75 CNS, 23.5%; in the assay on SNB-19 CNS, 32.3%; in the assay on PC-3 prostate it was 30.2%; in the assay with SK-MEL-5 melanoma, 4.4% (active); in the assay on UACC-62 melanoma it was 29.3%. Besides, the growth was 42.4% in the assay on LOX IMVI melanoma; 51.7% in the assay with SK-MEL-28 melanoma; 13.9% with SK-MEL-2 melanoma; 59.2% with EKVX NSCLC; 43.3% with SN12C renal; 88.9% with UO-31 renal. In addition, the growth is 88.2% with TK-10 renal; 90.9% with ACHN renal; 91.7% in the assay with CAKI-1 renal; 32.8% in the assay on A498 renal; 0.142% (active) in the assay with CCRF-CEM leukemia; 26.8% with MOLT-4 leukemia.

Regarding `CC(=O)OCCCCCNc1ccccc1`, the growth in the assay with HCT-15 colon is 107%; in the assay with SNB-75 CNS it was 103%; with SNB-19 CNS, 107%; in the assay with U251 CNS, 100%; with PC-3 prostate, 100%; with SK-MEL-5 melanoma, 106%. For the same compound, the growth is 106% in the assay with UACC-62 melanoma; 100% with LOX IMVI melanoma; 106% with SK-MEL-28 melanoma; 102% in the assay with SK-MEL-2 melanoma; 104% in the assay on EKVX NSCLC; 103% in the assay on SN12C renal. The growth with UO-31 renal was 88.1%; in the assay with TK-10 renal it was 107%; with CAKI-1 renal it was 95.7%; with CCRF-CEM leukemia, 103%; in the assay with MOLT-4 leukemia, 91.3%.

As for `Cc1nc2sc(C(=O)Nc3cccc(Br)c3)c(N)c2cc1C(=O)c1ccc(C(F)(F)F)cc1`, the growth in the assay with HT29 colon is 90.3%; in the assay with SNB-75 CNS, 55%; in the assay with SNB-19 CNS, 82.3%; with U251 CNS it was 58.7%; in the assay on PC-3 prostate, 70.2%; with SK-MEL-5 melanoma, 91%. For the same compound, the growth in the assay on UACC-62 melanoma was 82.7%; in the assay on LOX IMVI melanoma, 73.3%; with SK-MEL-28 melanoma it was 92.1%; with SK-MEL-2 melanoma it was 104%; in the assay with EKVX NSCLC it was 87.7%; in the assay with SN12C renal, 71%. The growth is 86.3% in the assay on UO-31 renal; 90.8% with TK-10 renal; 49.7% with ACHN renal; 79.8% with CAKI-1 renal; 109% in the assay with A498 renal; 82.1% in the assay on CCRF-CEM leukemia. For the same compound, in the assay on MOLT-4 leukemia, the growth is 94.7%.

Turning to `O=C(NCCN1CCOCC1)OCc1nc2nc(Cl)nc(N3CCOCC3)c2[nH]1`, the growth was 16.4% in the assay with HCT-15 colon; 1.3% (active) in the assay on SNB-75 CNS; 36.2% with SNB-19 CNS; 24% in the assay on PC-3 prostate; -29.7% (active) with SK-MEL-5 melanoma; 35.1% with UACC-62 melanoma. Further, the growth in the assay with LOX IMVI melanoma is 16.5%; in the assay on SK-MEL-28 melanoma it was 61.9%; with SK-MEL-2 melanoma, 18.9%; with EKVX NSCLC it was 95.2%; in the assay with SN12C renal, 29.2%; with UO-31 renal, 39.6%. Besides, the growth was 71% in the assay with TK-10 renal; 33.1% with ACHN renal; 25.2% in the assay on CAKI-1 renal; -8.24% (active) with A498 renal; 5.93% (active) in the assay on CCRF-CEM leukemia; 19% in the assay on MOLT-4 leukemia.

Take `CCNC(=O)c1[nH]cc(-c2ccc(OC)cc2)c1-c1cc(OC)c(OC)c(OC)c1`: the growth in the assay with HCT-15 colon is 35.7%; with SNB-75 CNS, -6.81% (active); in the assay with SNB-19 CNS, 55.2%; in the assay with U251 CNS, 55.5%; in the assay with PC-3 prostate, 28.8%; in the assay with SK-MEL-5 melanoma it was 16%. Further, the growth was 27% in the assay with UACC-62 melanoma; 44.5% in the assay with LOX IMVI melanoma; 56.7% in the assay with SK-MEL-28 melanoma; 67.5% in the assay on SK-MEL-2 melanoma; 62.4% with EKVX NSCLC; 60.5% in the assay with SN12C renal. Also, the growth was 30.7% in the assay on UO-31 renal; 83.9% with TK-10 renal; 29.4% in the assay with CAKI-1 renal; -14% (active) in the assay with A498 renal; 92% with MOLT-4 leukemia.

Turning to `CN1C(=O)N(C)[C@H]2NC(NN)=N[C@H]21`, the growth in the assay on HCT-15 colon is 103%; in the assay with SNB-75 CNS it was 80.9%; with SNB-19 CNS it was 106%; in the assay on U251 CNS, 98.7%; in the assay with PC-3 prostate, 96.3%; in the assay on SK-MEL-5 melanoma, 101%. Moreover, the growth was 101% in the assay on UACC-62 melanoma; 97.8% in the assay with LOX IMVI melanoma; 101% in the assay on SK-MEL-28 melanoma; 108% with SK-MEL-2 melanoma; 99.1% in the assay on EKVX NSCLC; 99.8% with SN12C renal. Besides, the growth is 97.4% in the assay on TK-10 renal; 104% with ACHN renal; 89.2% in the assay on CAKI-1 renal; 97.9% in the assay with A498 renal; 101% in the assay on MOLT-4 leukemia.
